The target in assay [1] is human Peroxisome Proliferator-activated Receptor alpha (PPARa), PPARA (gene 5465) (UniProt Q07869). In words: ATG_PPARa_TRANS: Attagene TRANS-FACTORIAL HepG2 Assay for human Peroxisome Proliferator-activated Receptor alpha (PPARa) (AID 2283001).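 For AC50: potency for gain of reporter signal over DMSO so agonist or activator.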 The procedure, abridged: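 Measures transcriptional activity of an exogenous chimeric PPARa-Gal4 protein in transiently transfected HepG2 cells after 24 h dosing. Reporter mRNA quantified via RT-PCR and capillary electrophoresis; DMSO served as negative control.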

Assay [2] addresses human Peroxisome Proliferator-activated Receptor delta (PPARd), PPARD (gene 5467) (UniProt Q03181). In words: ATG_PPARd_TRANS: Attagene TRANS-FACTORIAL HepG2 Assay for human Peroxisome Proliferator-activated Receptor delta (PPARd) (AID 2283002). The procedure, abridged: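 HepG2 cells transiently transfected with GAL4-UAS multiplexed reporter units driven by exogenous chimeric NR-GAL4 proteins; 24 h compound exposure. Reporter mRNA measured by RT-PCR, 6-FAM primer extension, HpaI digestion and capillary electrophoresis; gain of signal fitted relative to DMSO.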

In assay [3] the target is Peroxisome proliferator-activated receptor gamma (Homo sapiens) (UniProt P37231). Briefly: ATG_PPARg_TRANS: Attagene TRANS-FACTORIAL HepG2 Assay for human Peroxisome Proliferator-activated Receptor-gamma (PPARg) (AID 2283007). The method, boiled down: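 HepG2 cells transiently transfected with multiplexed GAL4-UAS reporter units and exogenous chimeric NR-Gal4 proteins; reporter mRNA quantified after 24 h compound exposure by RT-PCR, fluorescent labelling, HpaI digestion and capillary electrophoresis; gain-of-signal fitted versus DMSO baseline.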

For assay [4], the target named is Nuclear receptor subfamily 1 group I member 2 (Homo sapiens) (UniProt O75469). Briefly: ATG_PXR_TRANS: Attagene TRANS-FACTORIAL HepG2 Assay for human Pregnane X Receptor (PXR) (AID 2283008). The procedure, abridged: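 Fluorescence intensity of FAM-labelled, HpaI-digested reporter amplicons, separated by capillary electrophoresis, quantifies induction. HepG2 cells with PXR-Gal4 trans-reporter system were exposed 24 h; DMSO defines baseline.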

Assay [5] has as its target human Retinoic Acid Receptor gamma (RARg), RARG (gene 5916) (UniProt P13631). Briefly: ATG_RARg_TRANS: Attagene TRANS-FACTORIAL HepG2 Assay for human Retinoic Acid Receptor gamma (RARg) (AID 2283009).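 For AC50: AC50 is for reporter induction above DMSO meaning RARg activation.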 The procedure, abridged:
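HepG2 cells transiently transfected with multiplexed reporter units expressing chimeric RARg-GAL4 and GAL4-UAS-driven reporters; 24 h compound exposure. Reporter mRNA quantified by RT-PCR with fluorescent labelling and capillary electrophoresis; gain-of-signal fitted relative to DMSO baseline.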

In assay [6] the target is human RAR-related Orphan Receptor beta (RORb), RORB (gene 6096) (UniProt Q92753). In words: ATG_RORb_TRANS: Attagene TRANS-FACTORIAL HepG2 Assay for human RAR-related Orphan Receptor beta (RORb) (AID 2283010). The procedure, abridged: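 HepG2 cells were transiently transfected with multiplexed GAL4-UAS reporter units expressing chimeric nuclear receptor–GAL4 proteins, then dosed for 24 h. Reporter mRNA was quantified by RT-PCR with fluorescent labelling and capillary electrophoresis; gain of signal was fitted relative to DMSO.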

Read-out in assay [7]: Intercellular Adhesion Molecule 1 (ICAM1), ICAM1 (gene 3383)
In words: BSK_3C_ICAM1: BioMAP Diversity Plus: 3C Assay for Intercellular Adhesion Molecule 1 (ICAM1) Biomarker Activity (AID 2283003; active = hit-call score of the fitted dose curve at least 0.9, where 1 is the maximum; inactive = score below 0.9). The note with it: primary human endothelial cells (HUVEC); actives raise or lower the signal. The procedure, abridged: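 Primary human umbilical vein endothelial cells in the BioMAP 3C system were exposed to chemicals for 24 h, then ICAM-1 was quantified by ELISA. Activity was fitted bidirectionally against the DMSO negative control baseline.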

Assay [8] has as its target Retinoic acid receptor RXR-alpha (Homo sapiens) (UniProt P19793). In words: ATG_RXRa_TRANS: Attagene TRANS-FACTORIAL HepG2 Assay for human Retinoid X Receptor alpha (RXRa) (AID 2283012). The procedure, abridged:
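HepG2 cells transiently transfected with multiplexed GAL4-UAS reporter units and chimeric NR-GAL4 fusions, dosed 24 h. Reporter mRNA measured by RT-PCR, FAM labelling, HpaI digestion and capillary electrophoresis; gain-of-signal fitted relative to DMSO baseline.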

In assay [9] the target is human Retinoic Acid Receptor beta (RARb), RARB (gene 5915) (UniProt P10826). In words: ATG_RARb_TRANS: Attagene TRANS-FACTORIAL HepG2 Assay for human Retinoic Acid Receptor beta (AID 2283004). The procedure, abridged: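 Induction of reporter mRNA from a chimeric RARb-Gal4 construct was measured by RT-PCR, FAM labelling, HpaI digestion and capillary electrophoresis. Measurements followed 24 h compound treatment of transiently transfected human HepG2 liver cells, with DMSO as baseline.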

Assay [10] is described as follows: BSK_3C_Proliferation: Cell Proliferation Assessment in the BioMAP Diversity Plus: 3C Assay (AID 2283006; active = hit-call score of the fitted dose curve at least 0.9, where 1 is the maximum; inactive = score below 0.9;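 for AC50: potency may reflect either rise or fall in cell number versus DMSO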). The note with it: primary human endothelial cells (HUVEC). The method, boiled down: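 Human umbilical vein endothelial cells were grown sub-confluent and exposed to chemical for 48 h, then fixed with 10% TCA and stained with 0.1% sulforhodamine B; absorbance at 560 nm gave relative cell number, fitted bidirectionally against DMSO baseline.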

Where “and” joins values, the source holds several entries; their conditions need not be identical. Equal values may be shown once. Inconclusive results are not listed. More than one record can exist for a structure, and the calls need not agree. Calls of active or inactive are those of the source. Rule for the calls, unless noted: active = hit-call score of the fitted dose curve at least 0.9, where 1 is the maximum; inconclusive = response in the unintended direction; inactive = score below 0.9.

Usually AC50 stands for the midpoint of the concentration-response curve, whichever way the signal moves.

Sequence of human Peroxisome Proliferator-activated Receptor delta (PPARd), PPARD (gene 5467) (Q03181 whole entry, looked up, the tested form may be a part): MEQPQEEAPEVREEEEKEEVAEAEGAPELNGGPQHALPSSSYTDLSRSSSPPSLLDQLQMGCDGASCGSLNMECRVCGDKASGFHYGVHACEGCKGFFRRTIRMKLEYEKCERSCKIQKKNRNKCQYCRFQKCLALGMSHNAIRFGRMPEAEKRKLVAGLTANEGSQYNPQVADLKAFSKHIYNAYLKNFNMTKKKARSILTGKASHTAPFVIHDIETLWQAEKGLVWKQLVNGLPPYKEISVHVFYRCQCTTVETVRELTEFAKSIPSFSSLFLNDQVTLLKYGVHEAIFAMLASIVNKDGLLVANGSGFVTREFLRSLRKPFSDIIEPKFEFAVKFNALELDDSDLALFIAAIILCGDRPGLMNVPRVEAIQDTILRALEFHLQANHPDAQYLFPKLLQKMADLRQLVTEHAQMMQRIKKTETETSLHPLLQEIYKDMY
Sequence of human RAR-related Orphan Receptor beta (RORb), RORB (gene 6096) (Q92753 whole entry, looked up, the tested form may be a part): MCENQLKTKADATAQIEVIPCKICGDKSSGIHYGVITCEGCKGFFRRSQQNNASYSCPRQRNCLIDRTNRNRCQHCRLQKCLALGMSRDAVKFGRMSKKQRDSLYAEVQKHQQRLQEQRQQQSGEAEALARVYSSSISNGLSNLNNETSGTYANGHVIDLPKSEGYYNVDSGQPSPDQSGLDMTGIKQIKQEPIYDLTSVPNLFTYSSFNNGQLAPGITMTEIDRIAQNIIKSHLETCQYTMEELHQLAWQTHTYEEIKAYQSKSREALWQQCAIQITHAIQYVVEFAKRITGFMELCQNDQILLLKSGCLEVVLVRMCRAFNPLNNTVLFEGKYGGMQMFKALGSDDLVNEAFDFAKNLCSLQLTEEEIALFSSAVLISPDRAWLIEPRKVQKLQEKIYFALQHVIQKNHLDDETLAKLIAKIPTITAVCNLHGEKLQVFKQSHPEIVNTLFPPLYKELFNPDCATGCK
Sequence of Nuclear receptor subfamily 1 group I member 2 (Homo sapiens) (O75469 whole entry, looked up, the tested form may be a part): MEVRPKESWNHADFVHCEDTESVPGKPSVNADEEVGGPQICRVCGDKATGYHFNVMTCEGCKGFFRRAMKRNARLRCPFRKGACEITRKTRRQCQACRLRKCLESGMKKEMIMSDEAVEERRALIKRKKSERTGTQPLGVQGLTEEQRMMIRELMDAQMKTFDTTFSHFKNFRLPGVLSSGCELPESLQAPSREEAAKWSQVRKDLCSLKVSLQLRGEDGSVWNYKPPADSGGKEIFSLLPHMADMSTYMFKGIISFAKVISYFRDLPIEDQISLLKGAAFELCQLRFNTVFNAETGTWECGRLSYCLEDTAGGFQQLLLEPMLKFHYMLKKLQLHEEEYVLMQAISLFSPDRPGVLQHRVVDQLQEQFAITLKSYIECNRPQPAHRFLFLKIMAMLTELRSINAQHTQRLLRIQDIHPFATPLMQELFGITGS
Sequence of human Peroxisome Proliferator-activated Receptor alpha (PPARa), PPARA (gene 5465) (Q07869 whole entry, looked up, the tested form may be a part): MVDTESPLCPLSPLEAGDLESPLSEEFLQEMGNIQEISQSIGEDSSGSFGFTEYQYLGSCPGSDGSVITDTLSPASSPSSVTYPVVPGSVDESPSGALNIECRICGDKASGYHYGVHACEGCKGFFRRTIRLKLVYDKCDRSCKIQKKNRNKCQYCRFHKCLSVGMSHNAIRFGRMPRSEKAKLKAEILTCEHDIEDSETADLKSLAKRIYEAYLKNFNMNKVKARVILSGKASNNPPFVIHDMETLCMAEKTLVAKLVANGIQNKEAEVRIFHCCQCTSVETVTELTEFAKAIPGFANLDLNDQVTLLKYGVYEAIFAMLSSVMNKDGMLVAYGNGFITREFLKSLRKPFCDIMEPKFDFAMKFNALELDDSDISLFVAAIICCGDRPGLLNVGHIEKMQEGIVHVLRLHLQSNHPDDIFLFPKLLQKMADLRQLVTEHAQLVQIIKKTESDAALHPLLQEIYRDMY
Sequence of Peroxisome proliferator-activated receptor gamma (Homo sapiens) (P37231 whole entry, looked up, the tested form may be a part): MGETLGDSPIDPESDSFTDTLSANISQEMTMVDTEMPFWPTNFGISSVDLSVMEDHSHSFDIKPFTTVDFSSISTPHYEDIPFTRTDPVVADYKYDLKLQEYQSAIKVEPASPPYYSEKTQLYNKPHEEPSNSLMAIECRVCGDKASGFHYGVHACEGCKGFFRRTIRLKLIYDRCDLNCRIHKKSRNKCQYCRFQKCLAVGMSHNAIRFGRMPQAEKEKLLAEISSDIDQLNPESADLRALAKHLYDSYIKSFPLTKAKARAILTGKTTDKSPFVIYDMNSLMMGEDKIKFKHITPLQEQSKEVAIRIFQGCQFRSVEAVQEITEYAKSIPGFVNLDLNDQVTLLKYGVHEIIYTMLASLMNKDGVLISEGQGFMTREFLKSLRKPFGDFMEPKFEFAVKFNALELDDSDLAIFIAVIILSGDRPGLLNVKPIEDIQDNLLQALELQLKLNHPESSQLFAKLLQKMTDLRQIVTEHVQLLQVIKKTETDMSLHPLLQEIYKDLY
Sequence of human Retinoic Acid Receptor gamma (RARg), RARG (gene 5916) (P13631 whole entry, looked up, the tested form may be a part): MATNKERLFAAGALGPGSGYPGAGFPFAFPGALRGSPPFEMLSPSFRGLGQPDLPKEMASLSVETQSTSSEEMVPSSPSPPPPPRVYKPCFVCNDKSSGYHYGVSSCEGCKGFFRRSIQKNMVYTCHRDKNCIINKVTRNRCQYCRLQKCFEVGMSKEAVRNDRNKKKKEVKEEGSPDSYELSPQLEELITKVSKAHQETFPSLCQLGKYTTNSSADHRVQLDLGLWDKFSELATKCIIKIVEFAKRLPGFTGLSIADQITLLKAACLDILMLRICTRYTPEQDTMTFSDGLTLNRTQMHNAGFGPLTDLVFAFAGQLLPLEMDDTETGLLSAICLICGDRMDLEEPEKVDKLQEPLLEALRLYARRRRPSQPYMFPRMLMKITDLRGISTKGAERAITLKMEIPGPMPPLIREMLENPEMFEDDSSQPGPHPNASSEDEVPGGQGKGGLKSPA
Sequence of Retinoic acid receptor RXR-alpha (Homo sapiens) (P19793 whole entry, looked up, the tested form may be a part): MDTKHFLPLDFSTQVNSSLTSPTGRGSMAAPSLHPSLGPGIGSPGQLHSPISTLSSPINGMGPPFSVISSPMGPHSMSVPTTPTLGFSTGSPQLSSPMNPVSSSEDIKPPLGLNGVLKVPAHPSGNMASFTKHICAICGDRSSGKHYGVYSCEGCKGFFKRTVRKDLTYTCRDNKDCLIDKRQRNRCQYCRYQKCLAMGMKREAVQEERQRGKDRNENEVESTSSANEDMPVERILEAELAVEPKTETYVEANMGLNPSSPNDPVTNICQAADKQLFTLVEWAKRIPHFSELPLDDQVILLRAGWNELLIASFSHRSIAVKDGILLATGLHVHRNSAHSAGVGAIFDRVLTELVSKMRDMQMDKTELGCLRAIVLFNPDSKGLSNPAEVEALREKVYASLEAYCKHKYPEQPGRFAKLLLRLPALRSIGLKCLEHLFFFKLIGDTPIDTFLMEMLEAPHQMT
Sequence of human Retinoic Acid Receptor beta (RARb), RARB (gene 5915) (P10826 whole entry, looked up, the tested form may be a part): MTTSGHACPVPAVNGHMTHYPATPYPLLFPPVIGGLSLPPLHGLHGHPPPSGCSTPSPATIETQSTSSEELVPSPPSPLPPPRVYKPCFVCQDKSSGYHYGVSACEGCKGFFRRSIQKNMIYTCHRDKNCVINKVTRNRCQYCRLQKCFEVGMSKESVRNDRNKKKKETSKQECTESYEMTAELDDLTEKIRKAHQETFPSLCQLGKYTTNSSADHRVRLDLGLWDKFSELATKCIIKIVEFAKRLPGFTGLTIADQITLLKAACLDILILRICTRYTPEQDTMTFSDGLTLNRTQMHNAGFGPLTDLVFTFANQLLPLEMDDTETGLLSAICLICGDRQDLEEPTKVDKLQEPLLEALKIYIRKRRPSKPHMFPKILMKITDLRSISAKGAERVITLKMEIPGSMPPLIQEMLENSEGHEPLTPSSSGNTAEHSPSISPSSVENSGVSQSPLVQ

For the compound `O=C1OC2(c3ccccc31)c1cc(Br)c(O)c(Br)c1Oc1c2cc(Br)c(O)c1Br`, the compound was called inactive in assay [1], in [2], in [3], in assay [4], in assay [5] and in assay [6]. Besides, the half-maximal activity concentration (AC50) in assay [3] was 51.8 µM (active); in assay [4] it was 8.91 µM (active).
With `O=c1c(-c2ccc(O)cc2)coc2cc(O)ccc12`, the compound was called inactive in assay [1], in assay [2], in [7], in assay [4], in [6] and in [8]. Also, the AC50 in assay [3] was 27.3 µM (active) and 20.3 µM (active) and 65.3 µM (active).
With `CC(C)CCCCCCOC(=O)CCCCC(=O)OCCCCCCC(C)C`, the call in assay [1], in [2], in assay [7], in [3] and in assay [5] was inactive.
Turning to `NCC(F)(F)C(F)(F)C(F)(F)C(F)(F)C(F)(F)C(F)(F)C(F)(F)F`, the compound was called inactive in [1], in assay [2], in [7], in assay [3], in [4] and in [5]. In [8], the compound was called inactive.
Turning to `CC(O)C(=O)O` (configuration not stated), the compound was classed as inactive in [1], in [2], in assay [9], in [4], in assay [5] and in assay [6]. For the same compound, in [8], the result was inactive.
Regarding `FC(F)(I)C(F)(F)C(F)(F)C(F)(F)C(F)(F)C(F)(F)I`, the values for the AC50 in assay [1], in assay [3] and in [4] were 27.3 µM (active), 14.4 µM (active) and 33.4 µM (active), respectively. Further, the result in assay [2] was inactive.
For `COC(=O)CCCCC(=O)OC`, the compound was classed as inactive in assay [1], in [2], in assay [7], in assay [10], in assay [4] and in assay [8].
Regarding `CC(=O)CC(C)(C)O`, the compound was classed as inactive in assay [1], in assay [2], in assay [7], in assay [9], in assay [10] and in assay [3]. The outcome in assay [4], in assay [5] and in [8] was inactive.
`CCCOC(=O)c1ccc(O)cc1`: the compound was called inactive in assay [1], in assay [2], in assay [7], in assay [9], in [4] and in assay [5]. Also, the AC50 in assay [3] is 45.6 µM (active); in [4], 100 µM (active).
Take `CC(=O)NC1(c2cccc(F)c2)CCN(CC[C@@]2(c3ccc(Cl)c(Cl)c3)CN(c3ccccc3)C(=O)CO2)CC1`: the result in [1], in [2], in [9] and in [5] was inactive. For the same compound, the AC50 was 20.8 µM (active) in assay [10], 49.1 µM (active) in [3], 8.59 µM (active) in assay [4] and 49.7 µM (active) in assay [8].
`CCCCCCCCCCCCCC[N+](C)(C)C`: the outcome in [1], in [2], in [9], in assay [3], in assay [4] and in assay [5] was inactive. Further, the compound was called inactive in assay [6] and in assay [8]. Moreover, the AC50 in assay [7] is 7.59 µM (active); in [10], 1.73 µM (active); in assay [3] it was 26.6 µM (active); in assay [5], 36.6 µM (active).
`CCCCCCCCOC(=O)CCCCCCCCC(=O)OCCCCCCCC`: the compound was called inactive in [1], in assay [2], in [7], in assay [10], in [3] and in assay [8].
For `CCC(=C(c1ccc(O)cc1)c1ccc(OCCN(C)C)cc1)c1ccccc1`, the AC50 was 11.8 µM (active) in [1]; 12.6 µM (active) in assay [7]; 10.9 µM (active) and 9.84 µM (active) and 11.1 µM (active) in assay [3]; 3.28 µM (active) [middle of 4 runs] in assay [4]. For the same compound, the result in [1], in [2], in assay [9], in assay [3], in assay [5] and in assay [8] was inactive.
In the case of `OCCC(F)(F)C(F)(F)C(F)(F)C(F)(F)C(F)(F)C(F)(F)F`, the outcome in assay [1], in [2], in assay [7], in assay [9], in assay [3] and in assay [4] was inactive. Also, the compound was called inactive in assay [5], in assay [6] and in assay [8]. For the same compound, the concentration at half-maximal activity (AC50) in assay [7] is 54.7 µM (active) and 44.7 µM (active).
As for `NC(=O)N1C(=O)C(C(=O)c2cc(Cl)cs2)c2cc(F)c(Cl)cc21` (configuration not stated), the result in [1], in [2], in assay [7], in assay [9], in assay [5] and in [6] was inactive. Besides, the call in assay [8] was inactive. In addition, the figures for the AC50 in assay [10], in [3] and in [4] were 11 µM (active), 2.71 µM (active) and 11 µM (active), respectively.
